{"source": "the supplement of paper PMC12808144", "note": "Counter-ions that a name gives are not always drawn. Values without a mark were called inactive.", "data": [{"tested_on": "Mel-DCC-11-R", "assay": "cell viability relative to DMSO control (fraction of DMSO control); higher = less cytotoxic, active = 0.8 or less", "conditions": "1 µM; 120 h; vemurafenib co-treatment 0 µM", "description": "(§1)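 Same 315-drug TargetMol library at 1 µM in duplicate, 120 h, ATPlite luminescence normalised to DMSO controls, on the vemurafenib-resistant subline Mel-DCC-11-R cultured alone or with 8 µM vemurafenib co-treatment (Mel-DCC-11-R + V).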", "values": [{"compound": "COc1cccc2c1C(=O)c1c(O)c3c(c(O)c1C2=O)C[C@@](O)(C(=O)CO)C[C@@H]3O[C@H]1C[C@H](N)[C@H](O[C@H]2CCCCO2)[C@H](C)O1", "note": "[Pirarubicin]", "cell viability": "0.233 (active)"}, {"compound": "CCN(CC)C(=S)SSC(=S)N(CC)CC", "note": "[Disulfiram]", "cell viability": "0.442 (active)"}, {"compound": "CC(C)(O)CNc1nc(Nc2ccnc(C(F)(F)F)c2)nc(-c2cccc(C(F)(F)F)n2)n1", "note": "[Enasidenib]", "cell viability": 1.3}, {"compound": "C[C@@H]1O[C@@H](O[C@H]2[C@H](Oc3cc(O)c4c(c3)O[C@H](c3ccc(O)cc3)CC4=O)O[C@H](CO)[C@@H](O)[C@@H]2O)[C@H](O)[C@H](O)[C@H]1O", "note": "[Naringin]", "cell viability": 1.02}, {"compound": "CN(C)C(=N)N=C(N)N.Cl", "note": "[Metformin hydrochloride]", "cell viability": 0.843}, {"compound": "C[C@]12CC[C@H](O)CC1=CC[C@@H]1[C@@H]2CC[C@]2(C)C(c3cccnc3)=CC[C@@H]12", "note": "[Abiraterone]", "cell viability": 1.07}, {"compound": "NC(=O)N1CCC(CC(=O)N2CCC([C@H]3c4ncc(Br)cc4CCc4cc(Cl)cc(Br)c43)CC2)CC1", "note": "[Lonafarnib]", "cell viability": 0.926}, {"compound": "C[C@H](Nc1ncnc2nc[nH]c12)c1cc2cccc(Cl)c2c(=O)n1-c1ccccc1", "note": "[Duvelisib]", "cell viability": 1.21}, {"compound": "COc1cc2c(N3CCN(C(=O)Nc4ccc(OC(C)C)cc4)CC3)ncnc2cc1OCCCN1CCCCC1", "note": "[Tandutinib]", "cell viability": 0.907}, {"compound": "Nc1nc(=O)c2c(CCc3ccc(C(=O)N[C@@H](CCC(=O)[O-])C(=O)[O-])cc3)c[nH]c2[nH]1.[Na+].[Na+]", "note": "[Pemetrexed Disodium Hydrate]", "cell viability": 1.11}, {"compound": "CCS(=O)(=O)N1CC(CC#N)(n2cc(-c3ncnc4[nH]ccc34)cn2)C1", "note": "[Baricitinib]", "cell viability": 1}, {"compound": "NC(=O)c1cccc2cn(-c3ccc([C@@H]4CCCNC4)cc3)nc12", "note": "[Niraparib]", "cell viability": 1.06}, {"compound": "Cl.NNc1nncc2ccccc12", "note": "[Hydralazine hydrochloride]", "cell viability": 1.03}, {"compound": "COC(=O)/C=C/C(=O)OC", "note": "[Dimethyl fumarate]", "cell viability": 1.06}, {"compound": "CCN(CC)CCNC(=O)c1c(C)[nH]c(/C=C2\\C(=O)Nc3ccc(F)cc32)c1C.C[C@@H](CC(=O)O)C(=O)O", "note": "[Sunitinib Malate]", "cell viability": 1.08}, {"compound": "Cn1nnc2c(C(N)=O)ncn2c1=O", "note": "[Temozolomide]", "cell viability": 0.884}, {"compound": "CC[C@@H]1C(=O)N(C)c2cnc(Nc3ccc(C(=O)N[C@H]4CC[C@H](N5CCN(CC6CC6)CC5)CC4)cc3OC)nc2N1C(C)C", "note": "[Volasertib]", "cell viability": 1}, {"compound": "Cn1cnc2c(F)c(Nc3ccc(Br)cc3F)c(C(=O)NOCCO)cc21", "note": "[Binimetinib]", "cell viability": "0.664 (active)"}, {"compound": "COc1cccc2c1C(=O)c1c(O)c3c(c(O)c1C2=O)C[C@@](O)(C(=O)CO)C[C@@H]3O[C@H]1C[C@H](N)[C@H](O)[C@H](C)O1.Cl", "note": "[Doxorubicin hydrochloride]", "cell viability": "0.166 (active)"}, {"compound": "COc1ccc2cc3[n+](cc2c1OC)CCc1cc2c(cc1-3)OCO2", "note": "[Berberine]", "cell viability": 1.05}]}, {"tested_on": "Mel-DCC-11-R", "assay": "cell viability relative to DMSO control (fraction of DMSO control); higher = less cytotoxic, active = 0.8 or less", "conditions": "1 µM; 120 h; vemurafenib co-treatment 8 µM", "description": "as §1", "values": [{"compound": "COc1cccc2c1C(=O)c1c(O)c3c(c(O)c1C2=O)C[C@@](O)(C(=O)CO)C[C@@H]3O[C@H]1C[C@H](N)[C@H](O[C@H]2CCCCO2)[C@H](C)O1", "note": "[Pirarubicin]", "cell viability": "0.0504 (active)"}, {"compound": "CCN(CC)C(=S)SSC(=S)N(CC)CC", "note": "[Disulfiram]", "cell viability": "0.108 (active)"}, {"compound": "CC(C)(O)CNc1nc(Nc2ccnc(C(F)(F)F)c2)nc(-c2cccc(C(F)(F)F)n2)n1", "note": "[Enasidenib]", "cell viability": 0.834}, {"compound": "C[C@@H]1O[C@@H](O[C@H]2[C@H](Oc3cc(O)c4c(c3)O[C@H](c3ccc(O)cc3)CC4=O)O[C@H](CO)[C@@H](O)[C@@H]2O)[C@H](O)[C@H](O)[C@H]1O", "note": "[Naringin]", "cell viability": 1.19}, {"compound": "CN(C)C(=N)N=C(N)N.Cl", "note": "[Metformin hydrochloride]", "cell viability": 1.08}, {"compound": "C[C@]12CC[C@H](O)CC1=CC[C@@H]1[C@@H]2CC[C@]2(C)C(c3cccnc3)=CC[C@@H]12", "note": "[Abiraterone]", "cell viability": 1.16}, {"compound": "NC(=O)N1CCC(CC(=O)N2CCC([C@H]3c4ncc(Br)cc4CCc4cc(Cl)cc(Br)c43)CC2)CC1", "note": "[Lonafarnib]", "cell viability": 0.889}, {"compound": "C[C@H](Nc1ncnc2nc[nH]c12)c1cc2cccc(Cl)c2c(=O)n1-c1ccccc1", "note": "[Duvelisib]", "cell viability": 0.864}, {"compound": "COc1cc2c(N3CCN(C(=O)Nc4ccc(OC(C)C)cc4)CC3)ncnc2cc1OCCCN1CCCCC1", "note": "[Tandutinib]", "cell viability": 1.04}, {"compound": "Nc1nc(=O)c2c(CCc3ccc(C(=O)N[C@@H](CCC(=O)[O-])C(=O)[O-])cc3)c[nH]c2[nH]1.[Na+].[Na+]", "note": "[Pemetrexed Disodium Hydrate]", "cell viability": 1.13}, {"compound": "CCS(=O)(=O)N1CC(CC#N)(n2cc(-c3ncnc4[nH]ccc34)cn2)C1", "note": "[Baricitinib]", "cell viability": 1.22}, {"compound": "NC(=O)c1cccc2cn(-c3ccc([C@@H]4CCCNC4)cc3)nc12", "note": "[Niraparib]", "cell viability": 1.08}, {"compound": "Cl.NNc1nncc2ccccc12", "note": "[Hydralazine hydrochloride]", "cell viability": 1.19}, {"compound": "COC(=O)/C=C/C(=O)OC", "note": "[Dimethyl fumarate]", "cell viability": 1.13}, {"compound": "CCN(CC)CCNC(=O)c1c(C)[nH]c(/C=C2\\C(=O)Nc3ccc(F)cc32)c1C.C[C@@H](CC(=O)O)C(=O)O", "note": "[Sunitinib Malate]", "cell viability": 0.927}, {"compound": "Cn1nnc2c(C(N)=O)ncn2c1=O", "note": "[Temozolomide]", "cell viability": 0.874}, {"compound": "CC[C@@H]1C(=O)N(C)c2cnc(Nc3ccc(C(=O)N[C@H]4CC[C@H](N5CCN(CC6CC6)CC5)CC4)cc3OC)nc2N1C(C)C", "note": "[Volasertib]", "cell viability": "0.664 (active)"}, {"compound": "Cn1cnc2c(F)c(Nc3ccc(Br)cc3F)c(C(=O)NOCCO)cc21", "note": "[Binimetinib]", "cell viability": "0.406 (active)"}, {"compound": "COc1cccc2c1C(=O)c1c(O)c3c(c(O)c1C2=O)C[C@@](O)(C(=O)CO)C[C@@H]3O[C@H]1C[C@H](N)[C@H](O)[C@H](C)O1.Cl", "note": "[Doxorubicin hydrochloride]", "cell viability": "0.171 (active)"}, {"compound": "COc1ccc2cc3[n+](cc2c1OC)CCc1cc2c(cc1-3)OCO2", "note": "[Berberine]", "cell viability": 0.918}]}]}
